In PubChem BioAssay (NCI):
About 79,000 compounds went through this panel and 15% of them were active in at least one assay; those are over-represented in the sample as a whole. Active and inactive are the calls of the source. Rule as the data show it: active = growth inhibition above about 70%; inactive = the rest.

How the values were obtained:
[1] = NCI Yeast Anticancer Drug Screen. Data for the rad52 strain (AID 147);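 also: 0% = growth of vehicle-treated control cultures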; settings: S. cerevisiae rad52 mutant growth inhibition, stronger effect = higher value
Summary of the method: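 Yeast strain carrying a DNA damage repair alteration was exposed to test compounds. Growth inhibition was measured relative to vehicle-treated controls.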

[2] = NCI Yeast Anticancer Drug Screen. Data for the wt1 strain (AID 149);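 also: 0% = growth of vehicle-treated wt1 cultures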; settings: S. cerevisiae wt1 strain (SPY 50644) growth inhibition, stronger effect = higher value
Summary of the method: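 wt1 strain grown with compound or vehicle; inhibition taken from the growth difference.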

[3] = NCI Yeast Anticancer Drug Screen. Data for the rad50EPP+ strain (AID 151);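 also: 0% = growth of vehicle-treated control cultures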; settings: S. cerevisiae rad50 mutant strain, stronger effect = higher value
Summary of the method: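 Yeast strain carrying rad50 alteration (rad50EPP+) exposed to compounds; growth inhibition measured relative to vehicle-treated controls.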

[4] = NCI Yeast Anticancer Drug Screen. Data for the mgt1 strain (AID 153); settings: S. cerevisiae mgt1 mutant growth inhibition, stronger effect = higher value
Summary of the method: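 Yeast mgt1 strain (DNA repair/cell-cycle alteration panel) exposed to compounds; growth inhibition measured relative to vehicle-treated controls.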

[5] = NCI Yeast Anticancer Drug Screen. Data for the mec2-1 strain (AID 157); settings: S. cerevisiae mec2-1 strain, stronger effect = higher value
Summary of the method: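 mec2-1 yeast strain, carrying an alteration in DNA damage repair or cell cycle control, was exposed to compounds; growth inhibition was measured relative to vehicle-treated controls.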

[6] = NCI Yeast Anticancer Drug Screen. Data for the rad14 strain (AID 159);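 also: 0% = growth of vehicle-treated control cultures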; settings: S. cerevisiae rad14 strain growth inhibition, stronger effect = higher value
Summary of the method: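 DNA repair-defective yeast, compound-exposed; % growth inhibition derived by comparison with vehicle-treated controls.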

[7] = NCI Yeast Anticancer Drug Screen. Data for the sgs1 mgt1 strain (AID 161);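 also: 0% = growth of cultures given vehicle only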; settings: S. cerevisiae sgs1 mgt1 strain, stronger effect = higher value
Summary of the method: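 Percent growth inhibition was derived by comparing compound-exposed mutant yeast with vehicle-exposed cultures. The strain carries alterations in DNA damage repair.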

[8] = NCI Yeast Anticancer Drug Screen. Data for the CLN2oe strain (AID 163);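 also: 0% = growth of vehicle-only control cultures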; settings: S. cerevisiae CLN2oe strain, stronger effect = higher value
Summary of the method: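 Yeast cells carrying a defined cell-cycle control alteration were exposed to test compounds. Growth inhibition was scored against vehicle-treated control cultures.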

[9] = NCI Yeast Anticancer Drug Screen. Data for the bub3 strain (AID 167); settings: S. cerevisiae bub3 mutant strain, stronger effect = higher value
Summary of the method: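 In this screen, a yeast mutant lacking normal mitotic checkpoint function is challenged with compound. Relative growth versus vehicle gives the inhibition value.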

[10] = NCI Yeast Anticancer Drug Screen. Data for the wt2 strain (AID 169);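 also: 0% = growth of vehicle-treated yeast cultures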; settings: S. cerevisiae wt2 strain growth inhibition, stronger effect = higher value
Summary of the method: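 Yeast cells were exposed to test compounds, and growth inhibition was measured relative to vehicle-treated controls.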

[11] = NCI Yeast Anticancer Drug Screen. Data for the mlh1 strain (AID 171);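 also: 0% = growth of vehicle-treated control cultures of the same strain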; settings: S. cerevisiae mlh1 strain growth inhibition, stronger effect = higher value
Summary of the method: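 Yeast carrying a defined genetic alteration in DNA damage repair or cell cycle control were exposed to test compounds. Growth inhibition was measured relative to vehicle-treated controls.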

[12] = NCI Yeast Anticancer Drug Screen. Data for the sgs1 strain (AID 173);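 also: 0% = growth of vehicle-only control cultures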; settings: S. cerevisiae sgs1 mutant, stronger effect = higher value
Summary of the method: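 Yeast mutant strains carrying defined defects in DNA damage repair or cell cycle control were exposed to test compounds. Growth inhibition was scored against vehicle-treated controls.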

[13] = NCI Yeast Anticancer Drug Screen. Data for the mlh1 rad18 strain (AID 175); settings: S. cerevisiae mlh1 rad18 strain growth inhibition, stronger effect = higher value
Summary of the method: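 Growth inhibition of the yeast strain was measured after compound exposure and expressed relative to vehicle-treated controls. The strain carries defined defects in DNA damage repair.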

[14] = at 5.0 µM (retest, dose inferred, filed as 0.5)
[15] = at 50.0 µM (retest, dose inferred, filed as 5.0)

Measured: growth inhibition

CCC(=O)c1cc(C(=O)C(=S)SC)cc(C(=O)C(=S)SC)c1
active: [1]; at 11.0 µM 97% | [1]; at 33.0 µM 97% | [1]; at 100.0 µM 90% | [2]; at 11.0 µM 93% | [2]; at 33.0 µM 98% | [2]; at 100.0 µM 96% | [3]; at 11.0 µM 86% | [3]; at 33.0 µM 96% | [3]; at 100.0 µM 93% | [4]; at 11.0 µM 99% | [4]; at 33.0 µM 98% | [4]; at 100.0 µM 95% | [5]; at 11.0 µM 98% | [5]; at 33.0 µM 98% | [5]; [15] 96% | [5]; at 50.0 µM 86.8% | [5]; at 100.0 µM 95% | [6]; at 11.0 µM 94% | [6]; at 33.0 µM 98% | [6]; at 100.0 µM 95% | [7]; [15] 96% | [7]; at 50.0 µM 85.3% | [8]; at 11.0 µM 96% | [8]; at 33.0 µM 98% | [8]; at 100.0 µM 91% | [9]; at 11.0 µM 98% | [9]; at 33.0 µM 98% | [9]; at 50.0 µM 86.7% | [9]; at 100.0 µM 91% | [10]; at 11.0 µM 98% | [10]; at 33.0 µM 98% | [10]; at 100.0 µM 94% | [11]; at 11.0 µM 98% | [11]; at 33.0 µM 96% | [11]; at 100.0 µM 93% | [12]; at 11.0 µM 98% | [12]; at 33.0 µM 98% | [12]; at 100.0 µM 95% | [13]; [15] 96% | [13]; at 50.0 µM 86.8%
inactive: [1]; at 1.2 µM 1% | [1]; at 3.7 µM 57% | [2]; at 1.2 µM -2% | [2]; at 3.7 µM 17% | [3]; at 1.2 µM 3% | [3]; at 3.7 µM 50% | [4]; at 1.2 µM -12% | [4]; at 3.7 µM 51% | [5]; at 1.2 µM -9% | [5]; at 3.7 µM 36% | [5]; [14] 56% | [6]; at 1.2 µM 1% | [6]; at 3.7 µM 22% | [7]; [14] 22% | [8]; at 1.2 µM 28% | [8]; at 3.7 µM 69% | [9]; at 1.2 µM 6% | [9]; at 3.7 µM 44% | [9]; [14] 35% | [9]; [15] 68% | [10]; at 1.2 µM 19% | [10]; at 3.7 µM 59% | [11]; at 1.2 µM 0% | [11]; at 3.7 µM 40% | [12]; at 1.2 µM 27% | [12]; at 3.7 µM 62% | [13]; [14] 42%
